This is an account of results in PubChem BioAssay (NCATS).

Several values for one entry are separate records, joined by “and”; a condition that tells them apart may be missing. Equal entries are not always repeated. Values without a mark were called inactive. Results filed as inconclusive are left out. Activity calls are given as the source filed them. Unless noted, calls come from the whole dose curve; as a rule, active = well fitted curve in the direction sought with a large enough effect; inconclusive = small, poorly fitted or top-dose-only effect, or another doubt; inactive = no such curve, though single readings can be large; an effect the other way counts as inactive or inconclusive. Peptide text beside a SMILES is read from it.

The nature of assay [1]: Cell Viability - N2a (AID 540).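 Note: plate controls were DMSO alone for no effect and tamoxifen control for full effect; nearly all actives have a fitted effect of over 45% in size.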 The settings on record: N2a mouse neuroblastoma cell viability; at 92.2 µM (top of the series). In outline: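 CellTiter-Glo ATP luminescence, read 20 min after reagent at room temperature, reported viability following 40 h compound treatment at 37 °C. N2a mouse neuroblastoma cells seeded 1500/well; Hill equation gave AC50.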
Assay [2] is described as follows: Cell Viability - NIH 3T3 (AID 541).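 Note: cells exposed to compound for 40 hours; plate controls were DMSO alone for no effect and tamoxifen positive control for full effect; nearly all actives have a fitted effect of over 25% in size.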 In outline:
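Intracellular ATP (CellTiter-Glo luminescence, 20 min at room temperature) measured after 40 hr compound exposure at 37 °C of 1000 NIH 3T3 mouse fibroblasts/well in complete medium; AC50 derived by Hill-equation modelling of qHTS concentration-response curves.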

Assay [3] in a line: Cell Viability - HUV-EC-C (AID 542). For activity change, negative = cytotoxicity: % is set by controls: 0 for no effect and ±100 for the full control effect.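 Note: cells exposed to compound for 40 hours; nearly all actives have a fitted effect of over 35% in size.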 Note: potency is the fitted concentration of half-maximal effect. In outline:
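CellTiter-Glo luminescence measured ATP loss in HUV-EC-C cells (1000/well) after 40 hr compound exposure at 37 °C, in complete culture medium. Concentration-response data were Hill-fitted to give AC50.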

Assay [4] in a line: Cell Viability - H-4-II-E (AID 543).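 Note: cells exposed to compound for 40 hours; nearly all actives have a fitted effect of over 35% in size.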 Note: potency is the fitted concentration of half-maximal effect. The method in brief: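 CellTiter-Glo luminescence (intracellular ATP) measured after 40 h compound exposure at 37 °C in H-4-II-E rat hepatoma cells seeded at 1500/well. Values are AC50s fitted with the standard Hill equation.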
Assay [5] in a line: Cell Viability - SH-SY5Y (AID 544).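 Note: cells exposed to compound for 40 hours; nearly all actives have a fitted effect of over 55% in size.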 The settings on record: SH-SY5Y neuroblastoma cell viability; at 92.2 µM (top of the series). The method in brief: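 Cytotoxicity measured via ATP-dependent luciferase luminescence (CellTiter-Glo) following 40 h, 37 °C exposure of 1500 SH-SY5Y cells per well. Concentration-response data were fitted with the standard Hill equation to give AC50.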

The nature of assay [6]: Cell Viability - Renal Proximal Tubule (AID 545).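 Note: cells exposed to compound for 40 hours; nearly all actives have a fitted effect of over 40% in size.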 The method in brief:
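Luminescent ATP signal (CellTiter-Glo) served as the viability read-out after 40 hr compound exposure of freshly isolated rat proximal tubule cells at 37 °C. Concentration-dependent ATP loss was fitted with the Hill equation to give AC50.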

Assay [7] is described as follows: Cell Viability - Mesenchymal (AID 546).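 Note: cells exposed to compound for 40 hours before reading.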 The settings on record: mesenchymal cells viability, qHTS; at 91.7 µM (top of the series). In outline:
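In this qHTS cytotoxicity format, glomerulus-derived human mesenchymal kidney cells received compound for 40 hr, then luciferase-based ATP quantitation. Concentration-response data were fitted with the Hill equation.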
For orientation: Quantitative high-throughput screening tests each substance at several concentrations.

Assay [8] in a line: Cellular Toxicity (caspase-3) HepG2 (AID 654).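 Note: cells exposed to compound for 16 hours before reading; 0% = DMSO alone and 100% = caspase signal from 100 µM tamoxifen.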 The method in brief:
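Caspase 3/7 activation is measured as a luminescence increase (aminoluciferin substrate) after 16 h compound exposure of human hepatocarcinoma HepG2 cells. AC50 values are Hill fits, scaled between DMSO baseline and 100 uM tamoxifen stimulation.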

A short description of assay [9]: Cellular Toxicity (caspase-3) Jurkat (AID 655).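 Note: cells exposed to compound for 16 h at 37 °C before reading.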 Note: potency is the fitted concentration of half-maximal effect. The settings on record: Jurkat caspase-3 activation, luminescence; caspase-3 activation: at 92.2 µM (top of the series), DMSO = 0%, tamoxifen = 100%. In outline: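 5000 Jurkat cells/well; compound 16 hr, 37 °C; Caspase-Glo 3/7 added, 20 min RT; luminescence read. Norm: DMSO = 0%, tamoxifen 100 uM = 100%. AC50, Hill model.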

The nature of assay [10]: Cellular Toxicity (caspase-3) HUV-EC-C (AID 656). In outline: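 qHTS; HUV-EC-C, 1000 cells/well; 5 hr settle, 16 hr cmpd, 37°C; Caspase-Glo 3/7, 20 min RT; luminescence. Norm: DMSO = 0%, tamoxifen 100 uM = 100%. Hill-fit AC50.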
The nature of assay [11]: Cellular Toxicity (caspase-3) SHSY5Y (AID 657).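 Note: cells exposed to compound for 16 hours at 37 °C.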 The method in brief: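 qHTS, SH-SY5Y, 1500 cells/well, 5 h pre-incubation 37 °C; compound 16 h 37 °C; Caspase-Glo 3/7 1 h RT; luminescence. Norm.: DMSO = 0, 10 uM staurosporine = 100%. Hill fit → AC50.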
A short description of assay [12]: Cellular Toxicity (caspase-3) BJ (AID 658).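 Note: cells exposed to compound for 16 hours; 0% = DMSO basal and 100% = 10 µM staurosporine.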 The method in brief:
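Plated BJ cells (1000/well) rested 5 hr, received compound for 16 hr at 37 °C, then Caspase-Glo 3/7 reagent for 1 hr at room temperature before luminescence reading.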

Assay [13] can be described thus: Cellular Toxicity (caspase-3) MRC-5 (AID 659).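 Note: 0% = DMSO basal and 100% = 10 µM staurosporine.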 The method in brief: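 Apoptosis readout in MRC-5 cells: luciferase light generated after caspase 3/7 cleaves a peptide-aminoluciferin substrate, measured post 16 hr compound incubation at 37 °C.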
Assay [14] in a line: Cellular Toxicity (caspase-3) H-4-II-E (AID 663).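 Note: cells exposed to compound for 16 hr before readout.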 In outline:
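Caspase 3/7 activation measured in H-4-II-E cells in complete culture medium after 16 hr treatment at 37 °C, using luciferase-coupled substrate readout; AC50 values come from Hill-equation fits of normalized concentration-response data.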

Assay [15] is described as follows: Cellular Toxicity (caspase-3) Hek293 (AID 664).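 Note: cells exposed to compound for 16 h at 37 °C before readout.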 The method in brief: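 Concentration-response qHTS: caspase 3/7 activation measured by luminescent aminoluciferin substrate cleavage after 16 h compound exposure of Hek 293 cells. AC50 from Hill equation, with DMSO as basal and 100 uM tamoxifen as 100%.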
Assay [16] in a line: Cellular Toxicity (caspase-3) N2a (AID 665).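 Note: compound exposure lasted 16 h at 37 °C before readout.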 In outline:
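Caspase-3/7 activation measured as luminescence from Caspase-Glo reagent (1 h, room temperature) after 16 h compound exposure of mouse N2a cells. AC50 values from Hill-equation concentration-response, scaled between DMSO and 10 uM staurosporine.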

The target of assay [17] is Glucocorticoid receptor (Homo sapiens) (UniProt P04150). Briefly: GR-GFP Redistribution (AID 450;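 active = compounds whose dose series gives a full or clear partial fitted curve of increased nuclear translocation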; note: potency is the fitted concentration of half-maximal effect). The settings on record: U2OS GR-GFP nuclear translocation, laser cytometry, 2 h.
Chain of Glucocorticoid receptor (Homo sapiens) (P04150 whole entry, looked up, the tested form may be a part): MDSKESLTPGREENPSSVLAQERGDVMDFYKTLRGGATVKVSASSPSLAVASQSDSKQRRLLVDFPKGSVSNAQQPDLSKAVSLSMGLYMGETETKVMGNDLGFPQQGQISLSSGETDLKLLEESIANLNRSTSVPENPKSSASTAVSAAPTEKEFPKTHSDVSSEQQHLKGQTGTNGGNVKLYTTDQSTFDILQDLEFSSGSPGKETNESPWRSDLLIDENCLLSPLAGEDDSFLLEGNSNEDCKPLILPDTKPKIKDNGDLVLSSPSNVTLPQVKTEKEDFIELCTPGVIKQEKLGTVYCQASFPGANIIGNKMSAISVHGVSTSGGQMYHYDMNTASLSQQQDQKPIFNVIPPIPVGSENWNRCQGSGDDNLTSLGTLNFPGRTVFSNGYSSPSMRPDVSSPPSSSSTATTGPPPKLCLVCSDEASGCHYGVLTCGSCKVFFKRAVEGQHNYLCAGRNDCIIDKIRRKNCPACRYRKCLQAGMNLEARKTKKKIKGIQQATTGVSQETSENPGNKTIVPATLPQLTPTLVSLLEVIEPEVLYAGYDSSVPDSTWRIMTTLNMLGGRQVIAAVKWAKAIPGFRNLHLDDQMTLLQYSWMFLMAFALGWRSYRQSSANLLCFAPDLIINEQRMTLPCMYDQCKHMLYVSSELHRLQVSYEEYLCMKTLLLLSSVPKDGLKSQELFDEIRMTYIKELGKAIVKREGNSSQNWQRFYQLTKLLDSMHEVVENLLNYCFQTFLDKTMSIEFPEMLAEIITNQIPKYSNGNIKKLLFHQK
Assay [18] shares this target. Description: GR-EFC Redistribution (AID 451; calls by dose curve; note: potency is the fitted concentration of half-maximal effect). The settings on record: CHO-K1 GR-EFC translocation, beta-gal luminescence, 2 h. In outline: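 CHO-K1 cells stably expressing nuclear-localized β-gal enzyme acceptor and GR fused C-terminally to the enzyme donor fragment; ligand-driven nuclear translocation restores β-gal by complementation. Compounds titrated up to 46 uM final, 2 h at 37 °C; luminescence read.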

Assay [19] has as its target Mitogen-activated protein kinase 10 (Mus musculus) (UniProt Q61831). Briefly: JNK3 AlphaScreen Assay (AID 530; active = well fitted curve in either direction with a large enough effect, not every such curve was filed as active;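 note: kinase came from lysate of stimulated human HepG2 cells; signal reports phosphorylation of biotinylated GST-cJun 1-79 at Ser73 with 10 µM ATP; % is set by controls: 0 for no effect and ±100 for the full control effect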). The method in brief: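 Phosphorylation of biotinylated GST-cJun(1-79) at Ser73 is measured by AlphaScreen proximity luminescence. Enzyme is JNK3 in HepG2 lysates activated with interleukin-1beta and tumor necrosis factor alpha; ATP is 10 uM final.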
(Alpha assays give light when donor and acceptor beads are brought close together.)

Assay [20] deals with 3',5'-cyclic-AMP phosphodiesterase 4B (Homo sapiens) (UniProt Q07343). Briefly: qHTS Assay for Inhibitors of PDE-IV (AID 607; active = well fitted activation curve with a large enough effect in the main read-out, with a control signal flat, not every such curve was filed as active; note: % of control where 0% means no effect). In outline: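 Cell-based read-out of cAMP via a modified cyclic nucleotide-gated channel and membrane potential dye (535/590 nm) in HEK293 cells expressing PDE4 endogenously. Compounds tested up to 22.9 uM final; 100 uM RO 20-1724 reference.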
Chain of 3',5'-cyclic-AMP phosphodiesterase 4B (Homo sapiens) (Q07343 whole entry, looked up): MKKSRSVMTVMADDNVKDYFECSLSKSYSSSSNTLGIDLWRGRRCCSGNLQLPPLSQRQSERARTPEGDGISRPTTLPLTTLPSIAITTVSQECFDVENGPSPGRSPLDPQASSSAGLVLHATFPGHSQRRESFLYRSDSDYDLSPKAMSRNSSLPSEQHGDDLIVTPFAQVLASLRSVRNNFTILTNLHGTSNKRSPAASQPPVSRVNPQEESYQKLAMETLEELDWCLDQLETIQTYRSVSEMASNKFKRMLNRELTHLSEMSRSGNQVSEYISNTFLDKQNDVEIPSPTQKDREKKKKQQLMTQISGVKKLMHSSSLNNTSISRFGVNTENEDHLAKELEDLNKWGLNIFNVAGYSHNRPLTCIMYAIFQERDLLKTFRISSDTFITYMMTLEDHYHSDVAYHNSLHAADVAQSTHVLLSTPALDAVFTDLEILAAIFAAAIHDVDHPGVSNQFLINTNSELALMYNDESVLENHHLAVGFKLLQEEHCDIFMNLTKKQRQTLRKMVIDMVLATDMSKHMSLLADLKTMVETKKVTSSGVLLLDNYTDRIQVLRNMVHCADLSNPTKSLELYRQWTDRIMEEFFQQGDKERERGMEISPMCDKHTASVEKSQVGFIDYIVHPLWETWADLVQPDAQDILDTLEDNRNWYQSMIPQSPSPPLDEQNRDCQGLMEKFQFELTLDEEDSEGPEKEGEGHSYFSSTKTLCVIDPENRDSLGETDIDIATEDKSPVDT

As for `CCCCC/C=C\C/C=C\CCCCCCCC(=O)O`, the activity change, negative = cytotoxicity in assay [1] is -28.9%; in assay [7], 8.92%. Moreover, the call in assay [2], in assay [6], in [8], in [10], in assay [11] and in assay [12] was inactive. Further, the compound was called inactive in assay [13], in assay [14], in assay [15] and in [16]. For the same compound, the Potency result in assay [3] and in [4] was “inactive” throughout. In [5], the viability change, negative = cytotoxic is 0.00595%. Also, the caspase-3 activation in assay [9] was 2.62%.

Turning to `CC(=O)N[C@@H](CC(=O)O)C(=O)N[C@@H](CCC(=O)O)C(=O)O` (Ac-Asp-Glu-OH), the Potency in assay [17] was > 20.6 µM and > 46 µM; in assay [18], > 20.6 µM and > 46 µM. Besides, the outcome in [19] and in assay [20] was inactive.

Consider `CCN(CC)Cc1cc(Nc2ccnc3cc(Cl)ccc23)ccc1O`, for which the Potency in assay [17] and in assay [18] was more than 20.6 µM each time. In addition, the outcome in assay [19] was inactive.

With `CC(C)(C)NC(=O)[C@@H]1C[C@@H]2CCCC[C@@H]2CN1C[C@@H](O)[C@H](Cc1ccccc1)NC(=O)[C@H](CC(N)=O)NC(=O)c1ccc2ccccc2n1`, the compound was classed as inactive in assay [19], in [2] and in assay [16]. Besides, the Potency in assay [3] and in assay [4] was 50.1 µM (active) throughout. The viability change, negative = cytotoxic in [5] is -93.9% (active). For the same compound, the activity change, negative = cytotoxicity in assay [7] was -97.1% (active). The caspase-3 activation in assay [9] was 116% (active).

In the case of `CCCC(=O)O[C@]1(C(=O)COC(C)=O)CC[C@H]2[C@@H]3C[C@H](F)C4=CC(=O)C=C[C@]4(C)[C@@]3(F)[C@@H](O)C[C@@]21C`, the Potency in assay [17] was 0.00371 µM (active).

`COC(=O)CCC(=O)CN`: the Potency in assay [17] is more than 20.6 µM.

As for `CC(O)CO` (stereo unspecified), the call in assay [19], in assay [2], in assay [6], in assay [8], in assay [10] and in [11] was inactive. Also, the compound was classed as inactive in assay [12], in [13], in [14], in assay [15] and in assay [16]. Besides, the activity change, negative = cytotoxicity in assay [1] was -4.29% and -9.5%; in assay [7], 1.55% and 7.01%. Also, the Potency result in [3] and in assay [4] was “inactive” each time. In addition, the viability change, negative = cytotoxic in assay [5] was -13.2% and -4.54%. Moreover, in [9], the caspase-3 activation was 1.29% and 0.367%.

For `COc1ccc(CCNC[C@H](O)c2ccc(O)cc2)cc1OC`, the Potency in assay [17] and in assay [18] was more than 46 µM throughout. Also, the compound was classed as inactive in assay [19] and in assay [20].

In the case of `CC1=C2[C@@H]([C@H](C)CC[C@H]2/C=C(\C)C(=O)O)[C@H](O)C1`, the outcome in assay [19], in assay [2], in assay [6], in assay [8], in assay [10] and in assay [11] was inactive. In addition, the call in assay [12], in [13], in assay [14], in [15] and in assay [16] was inactive. Further, the activity change, negative = cytotoxicity is 6.2% in assay [1] and 8.87% in [7]. For the same compound, the Potency result in assay [3] and in [4] was “inactive” in each case. In addition, the viability change, negative = cytotoxic in assay [5] is -4.63%. The caspase-3 activation in assay [9] was 0.468%.

Consider `O=C(O)CCC(=O)C(=O)O`, for which the Potency in assay [17] is more than 46 µM; in assay [18], more than 9.22 µM. Moreover, the result in assay [19], in [2], in [6], in [20], in assay [8] and in assay [10] was inactive. For the same compound, the outcome in [11], in assay [12], in assay [13], in assay [14], in assay [15] and in assay [16] was inactive. Further, the activity change, negative = cytotoxicity was 6.48% in assay [1] and 6.49% in [7]. For the same compound, the Potency result in assay [3] and in assay [4] was “inactive” each time. Besides, the viability change, negative = cytotoxic in assay [5] is 4.65%. Further, the caspase-3 activation in [9] was 0.778%.

In the case of `O=C1CSC2(CCN(CCCN3c4ccccc4Sc4ccc(Cl)cc43)CC2)N1`, the Potency in [17] was more than 46 µM; in assay [18] it was more than 9.22 µM. The activity change, negative = inhibition in assay [19] was -6.21% [at 11.4 µM]. Moreover, the call in assay [20] was inactive.

Turning to `CC[N+](C)(C)Cc1ccccc1Br`, the Potency in [17] is > 46 µM and > 20.6 µM; in [18] it was > 46 µM and > 20.6 µM. Besides, the result in assay [19] and in [20] was inactive.

Turning to `CC(C)N=c1cc2n(-c3ccc(Cl)cc3)c3ccccc3nc-2cc1Nc1ccc(Cl)cc1`, the Potency in assay [17] and in [18] was more than 20.6 µM each time. For the same compound, the call in assay [20] was inactive.

For the compound `CC(C)(C)C(=O)OCOC(=O)[C@@H]1N2C(=O)[C@@H](N=CN3CCCCCC3)[C@H]2SC1(C)C`, the compound was called inactive in assay [19] and in [20].

`COC(=O)C1=C(C)NC(C)=C(C(=O)OCCCN2CCC(c3ccccc3)(c3ccccc3)CC2)[C@H]1c1cccc([N+](=O)[O-])c1`: the Potency in assay [17] and in assay [18] was more than 46 µM throughout. Further, the result in [19] and in assay [20] was inactive.

Consider `CC1=C(/C=C/C(C)=C/C=C/C(C)=C/CO)C(C)(C)CCC1`, for which the activity change, negative = cytotoxicity was -116% (active) in assay [1] and -3.42% in assay [7]. Also, the Potency entry in assay [3] was “inactive”. For the same compound, the result in assay [8], in assay [10], in assay [11], in [12], in [13] and in assay [14] was inactive. Besides, the compound was called inactive in assay [16].

On to `O=CCCCC=O`, for which the call in assay [19], in assay [6], in assay [10], in assay [11], in assay [15] and in [16] was inactive. The Potency result in assay [3] was “inactive”. In assay [7], the activity change, negative = cytotoxicity is -29.7%. Moreover, in assay [9], the Potency is 6.31 µM (active).

Consider `Nc1c(Br)cc(Br)cc1CNC1CCC(O)CC1` (stereo unspecified), for which the Potency in assay [17] and in assay [18] was more than 20.6 µM in each case. The outcome in [19] and in assay [20] was inactive.
